Inconclusive results are not listed. Calls of active or inactive are those of the source. Unless noted, calls come from the whole dose curve.
Columns and labels:
[1] = target: Gonadotropin-releasing hormone receptor (Homo sapiens) (UniProt P30968); assay: Human gonadotropin-releasing hormone receptor (GnRHR) small molecule agonists, calcium flux assay in GnRHR-HEK293 cells (AID 1920063); note: nearly all actives have a fitted effect of over 35% in size
In short: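 Agonist mode: compounds at 15 concentrations, in triplicate, went onto calcium dye-loaded GnRHR-HEK293 cells. Intracellular calcium was then followed as 480/540 nm fluorescence at 1 s intervals over 3 min.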

[2] = target: KiSS-1 receptor (Homo sapiens) (UniProt Q969F8); assay: Human kisspeptin (KISS1R) small molecule agonists, calcium flux assay in KISS1R-HEK293 cells (AID 1920064; active = well fitted activation curve with a large enough effect in the repeat runs)
KiSS-1 receptor (Homo sapiens), sequence (Q969F8 whole entry, looked up): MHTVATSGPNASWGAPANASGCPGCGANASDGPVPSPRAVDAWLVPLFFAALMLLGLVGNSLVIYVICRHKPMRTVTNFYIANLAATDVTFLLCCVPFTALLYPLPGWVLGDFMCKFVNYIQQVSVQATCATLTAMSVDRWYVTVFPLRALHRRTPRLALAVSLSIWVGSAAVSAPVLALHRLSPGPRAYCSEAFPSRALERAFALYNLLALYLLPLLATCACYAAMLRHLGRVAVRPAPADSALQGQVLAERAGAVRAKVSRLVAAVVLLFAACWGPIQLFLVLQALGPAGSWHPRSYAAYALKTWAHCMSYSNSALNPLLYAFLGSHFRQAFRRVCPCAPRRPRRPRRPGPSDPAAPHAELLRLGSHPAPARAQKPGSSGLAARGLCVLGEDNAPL
In short: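 Agonist mode: intracellular calcium rise tracked at 1 s intervals over 3 min (480/540 nm) immediately after compound addition to dye-loaded KISS1R-HEK293 stable cells. Each compound tested at 15 concentrations in triplicate.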

[3] = G protein-coupled receptor (GPCR) small molecule agonists, calcium flux assay: HEK293 wild type cell line counter screen (AID 1920065)
In short: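 Calcium flux counter screen: compound added in agonist mode at 15 concentrations in triplicate to dye-loaded parental HEK293 cells. Fluorescence (480/540) read kinetically for 3 min; ATP served as positive control.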

[4] = p53 small molecule agonists, cell-based qHTS assay: qHTS cell viability counter screen (AID 1963581); note: nearly all actives have a fitted effect of over 45% in size; note: potency is the fitted concentration of half-maximal effect
In short: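 Counter screen read by CellTiter-Glo luminescence (ATP content, 30 min at room temperature), run in the same wells as the beta-lactamase reporter read. HCT-116 p53RE-bla cells saw compounds for 16 h at 37 C.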

[5] = p53 small molecule agonists, cell-based qHTS assay (AID 1963582; active = well fitted activation curve with a large enough effect in the signal ratio in the repeat runs, not every such curve was filed as active; the % refers to the signal ratio)
In short: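 Read-out is beta-lactamase FRET fluorescence after 2 h at room temperature with LiveBLAzer B/G substrate. p53 response element-bla cells were treated 16 h at 37 C with compounds in DMSO, added 5 h after seeding.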

[6] = target: 5-hydroxytryptamine receptor 2A (Homo sapiens) (UniProt P28223); assay: 5-hydroxytryptamine receptor 2A (HTR2A) small molecule antagonists, cell-based qHTS assay (AID 1963586); note: nearly all actives have a fitted effect of over 45% in size; note: potency is the fitted concentration of half-maximal effect
5-hydroxytryptamine receptor 2A (Homo sapiens), sequence (P28223 whole entry, looked up): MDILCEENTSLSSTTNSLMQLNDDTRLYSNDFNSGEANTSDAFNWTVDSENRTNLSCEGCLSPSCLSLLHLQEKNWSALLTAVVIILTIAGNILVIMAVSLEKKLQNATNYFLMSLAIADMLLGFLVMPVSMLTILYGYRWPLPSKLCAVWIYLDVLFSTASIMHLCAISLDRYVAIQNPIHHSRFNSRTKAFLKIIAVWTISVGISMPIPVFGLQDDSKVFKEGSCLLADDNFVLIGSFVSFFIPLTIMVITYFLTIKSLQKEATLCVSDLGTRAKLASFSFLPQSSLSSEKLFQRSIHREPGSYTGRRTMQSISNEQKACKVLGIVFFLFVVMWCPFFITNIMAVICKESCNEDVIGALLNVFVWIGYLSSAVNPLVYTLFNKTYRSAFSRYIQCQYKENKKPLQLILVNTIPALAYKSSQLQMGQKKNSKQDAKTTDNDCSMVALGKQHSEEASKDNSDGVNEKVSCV
In short: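 CHO cells stably expressing human HTR2A were plated for 18 h at 37 C, then loaded with calcium dye for 1 h. Compounds were preincubated 5 min at room temperature before DOI (4 nM solution) was added. Kinetic fluorescence was read for 3 min.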

[7] = target: 5-hydroxytryptamine receptor 2A (Homo sapiens) (UniProt P28223); assay: 5-hydroxytryptamine receptor 2A (HTR2A) small molecule agonists, cell-based qHTS assay (AID 1963587); note: nearly all actives have a fitted effect of over 30% in size
In short: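 Kinetic calcium-flux fluorescence (2 min, 1 sec intervals) after compound addition in agonist mode. HTR2A-CHO cells were cultured 18 h, then dye-loaded 1 h at 37 C.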

[8] = target: Muscarinic acetylcholine receptor M1 (Homo sapiens) (UniProt P11229); assay: Cholinergic receptor muscarinic 1 (CHRM1) small molecule antagonists, cell-based qHTS assay (AID 1963588); note: nearly all actives have a fitted effect of over 40% in size; note: potency is the fitted concentration of half-maximal effect
Muscarinic acetylcholine receptor M1 (Homo sapiens), sequence (P11229 whole entry, looked up): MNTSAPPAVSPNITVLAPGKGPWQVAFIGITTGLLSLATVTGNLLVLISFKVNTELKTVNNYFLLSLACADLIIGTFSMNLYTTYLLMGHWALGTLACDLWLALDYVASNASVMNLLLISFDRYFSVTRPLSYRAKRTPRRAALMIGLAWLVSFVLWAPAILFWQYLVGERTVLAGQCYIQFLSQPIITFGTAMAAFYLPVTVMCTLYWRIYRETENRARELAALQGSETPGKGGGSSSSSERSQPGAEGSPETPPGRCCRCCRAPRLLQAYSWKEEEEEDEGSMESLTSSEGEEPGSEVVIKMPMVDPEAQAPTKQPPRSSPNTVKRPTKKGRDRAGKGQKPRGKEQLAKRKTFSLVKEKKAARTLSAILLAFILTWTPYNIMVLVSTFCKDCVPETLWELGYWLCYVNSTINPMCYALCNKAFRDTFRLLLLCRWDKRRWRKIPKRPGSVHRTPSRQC
In short: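 Compounds were tested at 15 concentrations in three independent runs. Dye-loaded CHRM1-CHO cells were exposed 5 min at room temperature before stimulation by acetylcholine added at 50nM. Intracellular calcium was read kinetically on FDSS for 3 min.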

[9] = target: Muscarinic acetylcholine receptor M1 (Homo sapiens) (UniProt P11229); assay: Cholinergic receptor muscarinic 1 (CHRM1) small molecule agonists, cell-based qHTS assay (AID 1963589); note: nearly all actives have a fitted effect of over 35% in size
In short: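 Agonist-mode calcium-flux screen: compounds at 15 concentrations, three independent runs, were pin-transferred onto dye-loaded human CHRM1-CHO cells. Fluorescence was then recorded kinetically every second over minutes.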

[10] = cAMP Responsive Elements (CRE) small molecule agonists, cell-based qHTS assay (AID 1963590); note: potency is the fitted concentration of half-maximal effect
In short: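 Agonist mode: compound added to CRE-bla HEK 293T cells (2,000/well, 18 h after plating) for 3 h at 37 C/5% CO2. Reporter activity detected via FRET beta-lactamase substrate, 2 h room-temperature loading.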

[11] = cAMP Responsive Elements (CRE) small molecule antagonists, cell-based qHTS assay (AID 1963591; active = well fitted inhibition curve with a large enough effect in the signal ratio in the repeat runs, not every such curve was filed as active; the % refers to the signal ratio; note: potency is the fitted concentration of half-maximal effect)
In short: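 Antagonist mode: compounds are added alongside the adenylyl cyclase activator NKH477 (0.25 uM final) to CRE-bla HEK293T cells for 3 h. LiveBLAzer FRET substrate, 2 h at room temperature, reports bla expression.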

[12] = target: Beta-2 adrenergic receptor (Homo sapiens) (UniProt P07550); assay: Adrenergic beta2 receptor (ADRB2) small molecule agonists, cell-based qHTS assay (AID 1963593);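 note: CHO cells stably overexpressing human ADRB2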
Beta-2 adrenergic receptor (Homo sapiens), sequence (P07550 whole entry, looked up): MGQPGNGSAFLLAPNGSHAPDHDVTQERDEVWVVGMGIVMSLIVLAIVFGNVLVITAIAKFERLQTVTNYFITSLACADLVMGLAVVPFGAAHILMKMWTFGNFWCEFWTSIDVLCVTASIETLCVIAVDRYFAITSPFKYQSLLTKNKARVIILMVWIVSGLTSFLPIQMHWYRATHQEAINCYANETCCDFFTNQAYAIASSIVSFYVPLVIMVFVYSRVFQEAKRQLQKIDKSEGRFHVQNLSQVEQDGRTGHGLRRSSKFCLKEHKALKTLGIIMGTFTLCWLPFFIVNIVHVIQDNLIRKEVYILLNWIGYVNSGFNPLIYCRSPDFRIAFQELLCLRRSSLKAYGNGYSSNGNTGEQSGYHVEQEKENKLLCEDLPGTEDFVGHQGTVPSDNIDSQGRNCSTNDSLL
In short: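 CHO cells stably over-expressing ADRB2 were plated overnight at 37C, then dosed with compounds plus a stimulation mix containing 100uM IBMX and 25uM Ro-20-1724 for 0.5hr at room temperature. cAMP was measured by HTRF competition, 1hr.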

[13] = target: D(2) dopamine receptor (Homo sapiens) (UniProt P14416); assay: Dopamine D2 receptor (DRD2) small molecule agonists, cell-based qHTS assay (AID 1963594); note: nearly all actives have a fitted effect of over 35% in size; note: potency is the fitted concentration of half-maximal effect
D(2) dopamine receptor (Homo sapiens), sequence (P14416 whole entry, looked up): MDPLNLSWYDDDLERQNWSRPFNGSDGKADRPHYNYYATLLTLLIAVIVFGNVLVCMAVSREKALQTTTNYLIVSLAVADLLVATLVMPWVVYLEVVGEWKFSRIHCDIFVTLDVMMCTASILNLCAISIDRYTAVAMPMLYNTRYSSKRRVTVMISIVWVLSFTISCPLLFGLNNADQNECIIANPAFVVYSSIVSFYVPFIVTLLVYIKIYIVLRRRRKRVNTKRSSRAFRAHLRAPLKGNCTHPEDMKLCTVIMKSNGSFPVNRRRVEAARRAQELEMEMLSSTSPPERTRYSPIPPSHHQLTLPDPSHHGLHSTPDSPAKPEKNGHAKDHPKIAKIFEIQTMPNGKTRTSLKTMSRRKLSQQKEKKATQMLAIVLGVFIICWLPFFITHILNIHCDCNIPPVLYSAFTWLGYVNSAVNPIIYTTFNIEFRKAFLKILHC
In short: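 cAMP accumulation in DRD2-HEK293 cells measured by HTRF after 1 h detection; compounds added 10 min before NKH477 (200nM […]) forskolin-analogue stimulation, 30 min at room temperature, with Ro20-1724 present at 0.1 mM final.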

[14] = target: D(2) dopamine receptor (Homo sapiens) (UniProt P14416); assay: Dopamine D2 receptor (DRD2) small molecule antagonists, cell-based qHTS assay (AID 1963595; active = well fitted inhibition curve with a large enough effect in the signal ratio in the repeat runs, with a control signal flat; the % refers to the signal ratio)
In short: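 HEK293 cells stably expressing DRD2, preincubated with 0.1 mM Ro20-1724 and compounds 10 min, were stimulated with 200 nM NKH477 plus 12 nM quinpirole for 30 min at room temperature; cAMP measured by HTRF (665/620 nm).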

[15] = p53 small molecule agonists, cell-based qHTS assay with human liver microsomes: qHTS cell viability counter screen (AID 1963579); note: nearly all actives have a fitted effect of over 45% in size
In short: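 p53RE-bla cells, 4,000/well, dosed 5 hours after plating, with human liver microsomes (0.5 mg/mL final) plus NADPH (0.5 mg/mL final), 16 hours at 37 C. Viability read as CellTiter-Glo luminescence after 30 min at room temperature.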

[16] = p53 small molecule agonists, cell-based qHTS assay with rat liver microsomes: qHTS cell viability counter screen (AID 1963580); note: nearly all actives have a fitted effect of over 45% in size; note: potency is the fitted concentration of half-maximal effect
In short: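 Rat liver microsome (0.5 mg/mL final) and NADPH (0.5 mg/mL final) co-incubation with compounds for 16 h at 37 C on HCT-116 p53RE-bla cells; cytotoxicity taken from intracellular ATP luminescence.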

[17] = target: Beta-2 adrenergic receptor (Homo sapiens) (UniProt P07550); assay: Adrenergic beta2 receptor (ADRB2) small molecule antagonists, cell-based qHTS assay (AID 1963592); note: nearly all actives have a fitted effect of over 50% in size; note: potency is the fitted concentration of half-maximal effect
In short: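 Assay format: CHO-ADRB2 cells, 18-20hr seeding at 37C/5% CO2, then compound plus 1nM isoproterenol agonist mix for 0.5hr RT. Homogeneous time-resolved fluorescence cAMP detection after 1hr, expressed as 665/615 nm ratio.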

[18] = p53 small molecule agonists, cell-based qHTS assay with rat liver microsomes (AID 1963578)
In short: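 p53RE-bla cells, 4,000/well, pre-incubated 5 h, then given compounds plus rat liver microsomes (0.5 mg/mL final) and NADPH (0.5 mg/mL final). Incubation 16 h at 37 C; beta-lactamase reporter read by LiveBLAzer fluorescence after 2 h at room temperature.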

[19] = p53 small molecule agonists, cell-based qHTS assay with human liver microsomes (AID 1963577)
In short: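 p53RE-bla cells, 4,000/well, compound added after 5 h, with human liver microsomes 0.5 mg/mL and NADPH 0.5 mg/mL final; 16 h at 37 C, then LiveBLAzer 2 h RT, fluorescence.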

Measured: Potency

Gonadotropin-releasing hormone receptor (Homo sapiens), sequence (P30968 whole entry, looked up): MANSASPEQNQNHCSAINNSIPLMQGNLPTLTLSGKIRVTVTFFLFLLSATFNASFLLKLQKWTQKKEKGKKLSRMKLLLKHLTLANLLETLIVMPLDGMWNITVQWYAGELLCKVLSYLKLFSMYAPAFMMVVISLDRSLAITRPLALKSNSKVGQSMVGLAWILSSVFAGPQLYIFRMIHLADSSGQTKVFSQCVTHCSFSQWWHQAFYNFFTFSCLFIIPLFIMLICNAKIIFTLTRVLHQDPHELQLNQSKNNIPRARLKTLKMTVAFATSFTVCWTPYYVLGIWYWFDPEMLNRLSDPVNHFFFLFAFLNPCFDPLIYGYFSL

CCCCCCCCCO
active: [13] 43.3 µM
not listed: [15] | [16] | [17] | [18] | [19]
inactive: all other assays above

COc1cc(S(=O)(=O)Nc2ccccc2)c(OC)cc1N
not listed: [5] | [12] | [18] | [19]
inactive: all other assays above

O=C(c1ccccc1)c1ccccc1
not listed: [7] | [9] | [15] | [16] | [18] | [19]
inactive: all other assays above

O=C1c2c(O)ccc(O)c2C(=O)c2c(NCCNCCO)ccc(NCCNCCO)c21
inactive: [1] | [2] | [3] | [10]
active: [16] 19.9 µM | [11] 21.1 µM

Cc1ccc(O)c([C@H](CCN(C(C)C)C(C)C)c2ccccc2)c1
active: [8] 0.0326 µM
not listed: [4] | [5] | [7] | [17] | [19]
inactive: all other assays above

Cc1nc(-c2ccccn2)ncc1C(=O)Nn1cc(C)c2cc(F)ccc21
not listed: [5] | [11] | [13] | [15] | [18] | [19]
inactive: all other assays above

C=CC(C)=CCC=C(C)C
not listed: [11] | [18]
inactive: all other assays above

Nc1ccc(N=Nc2ccccc2)c(N)c1
active: [6] 1.64 µM | [8] 23.2 µM
not listed: [12] | [13] | [14] | [17] | [19]
inactive: all other assays above

CN(C/C=C/C#CC(C)(C)C)Cc1cccc2ccccc12
inactive: [1] | [2] | [3] | [19] | [15] | [16] | [4] | [17] | [12] | [13]

O=C(O)COCCN1CCN(C(c2ccccc2)c2ccc(Cl)cc2)CC1 (stereo not given)
not listed: [10] | [14] | [15] | [16] | [18] | [19]
inactive: all other assays above

CC(=O)Nc1cccc(N)c1
not listed: [4] | [10] | [12] | [16] | [19]
inactive: all other assays above

CCc1cc2cc(OC)c(OC)cc2c(Cc2ccccc2)n1
active: [10] 11.9 µM
not listed: [4] | [6] | [7] | [13] | [15] | [19]
inactive: all other assays above

Nc1ccc([N+](=O)[O-])cc1O
not listed: [4] | [12] | [13] | [14] | [16] | [17] | [18] | [19]
inactive: all other assays above

O=S1(=O)N=C(O)c2ccccc21
not listed: [5] | [11] | [12] | [18] | [19]
inactive: all other assays above

COCCOC
active: [4] 2.75 µM
not listed: [5] | [9] | [11] | [12] | [18] | [19]
inactive: all other assays above

CN1CCC(N(Cc2cccs2)c2ccccc2)CC1
active: [6] 0.365 µM
inactive: [1] | [2] | [3] | [15] | [4] | [7] | [9] | [11] | [17]

c1ccc(C(O[C@@H]2CCCN(CCc3ccc4c(c3)OCO4)C2)c2ccccc2)cc1
active: [8] 0.119 µM | [17] 48.6 µM
inactive: [1] | [2] | [3] | [15] | [16] | [4] | [9] | [14]

c1ccc2occc2c1
active: [6] 0.375 µM
inactive: [1] | [2] | [3] | [19] | [18] | [7] | [8] | [10] | [11] | [14]
